Screens as filed in PubChem.
HP1b chromo inh: blocks HP1-beta chromodomain binding to methylated histone tails; 0.56% of 390,000 active; AID 540317; Potency, µM (titrated, usually from 114 µM), for the others: at the highest dose activity change, negative = inhibition, most hits filed as inhibitors; AlphaScreen HP1-beta / biotin-H3K9me3 peptide binding; P83916; note: nearly all actives have a fitted effect of over 70% in size
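AlphaScreen: HP1-beta (50 nM) preformed 30 min with biotin-H3(1-18)K9me3 peptide (50 nM) in PBS pH 7.4, 0.01% Tween-20. Compound added for 30 min at RT, then streptavidin donor/nickel chelate acceptor beads (10 ug/mL) for 30 min.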
JMJD2A Tudor: blocks the human JMJD2A Tudor domain; 4.4% of 390,000 active; AlphaScreen JMJD2A-Tudor / H3K4me3 peptide binding; Potency, µM (top dose mostly 114 µM), for inactives: at the top dose activity change, negative = inhibition, usual class: inhibitors; O75164; AID 504339; note: % is set by controls: 0 for no effect and ±100 for the full control effect; nearly all actives have a fitted effect of over 50% in size
Sfp PPTase inh: Sfp phosphopantetheinyl transferase inhibition | Q9F4F7 | 3.5% of 310,000 active | Potency, µM, without a hit: largest response in the series, negative = inhibition, hits mostly inhibitors | Biochemical Sfp PPTase activity, qHTS;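 note: the enzyme is Sfp with the accession as filed and its product quenches rhodamine fluorescence; 0% = enzyme reaction without inhibitor and -100% = no enzyme wells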
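Step 1, compound plus 15 nM Sfp-PPTase, 15 min, room temperature. Step 2, add rhodamine-CoA (5 uM) and BHQ-2-YbbR (12.5 uM). Step 3, read 525/598 nm fluorescence at 0 and 30 min.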
L3MBTL1 inh: L3MBTL1 (human) inhibition; Q9Y468; AlphaScreen L3MBTL1–H3K9me1 peptide binding; Potency, µM (doses to about 57.1 µM), for inactives: at the top dose activity, negative = inhibition, usual class: inhibitors; 0.66% of 230,000 active; AID 485360; note: % is set by controls: 0 for no effect and ±100 for the full control effect; nearly all actives have a fitted effect of over 60% in size
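L3MBTL1 50 nM + b-AHA-H3(1-15)K9me1 75 nM, 30 min RT; compound added, 30 min RT; streptavidin donor/Ni-chelate acceptor beads 10 ug/mL each final, 30 min RT dark; AlphaScreen read.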
BAZ2B block: BAZ2B (human) inhibition; AlphaScreen BAZ2B-H3K14Ac peptide displacement; Potency, µM (doses to about 114 µM), without a hit: at the top dose activity change, negative = inhibition, hits mostly inhibitors; 4.4% of 360,000 active; AID 504333; note: % is set by controls: 0 for no effect and ±100 for the full control effect; nearly all actives have a fitted effect of over 60% in size
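In this displacement format the biotinylated H3(5-23) peptide acetylated at Lys14 serves as ligand at 50 nM, with BAZ2B at 50 nM in PBS pH 7.4 containing 0.01% Tween-20. Donor and acceptor beads are 10 ug/mL final.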
G9a inh: G9a (human) methyltransferase inhibition. Q96KQ7. G9a H3K9 monomethylation, AlphaScreen, 2 h. AID 504332. Potency, µM (highest dose often 102 µM), for inactives: at the highest dose activity, negative = inhibition, usual class: inhibitors. 8.8% of 350,000 active; note: % is set by controls: 0 for no effect and ±100 for the full control effect; nearly all actives have a fitted effect of over 75% in size
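Quantitative HTS format: methyltransferase activity on a biotin-tagged H3K9 peptide is measured by AlphaScreen, using a rabbit anti-monomethyl-H3K9 antibody with streptavidin donor and anti-IgG acceptor beads. Final levels are 20 nM enzyme, 500 nM peptide, 20 uM SAM; 2 h RT.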
* hit, by the source's call; u = inconclusive; x = no result given; ! = not confirmed by another sample; [ ] = another dose, or the depositor's remark. Sampled rows, rich in hits. Any-hit rate of the full collection: about 12%. Calls come from the whole dose curve; as a rule, active = well fitted curve in the direction sought with a large enough effect; inconclusive = small, poorly fitted or top-dose-only effect, or another doubt; inactive = no such curve, though single readings can be large; an effect the other way counts as inactive or inconclusive. Potency is the fitted concentration of half-maximal effect.

SMILES	HP1b chromo inh	JMJD2A Tudor	Sfp PPTase inh	L3MBTL1 inh	BAZ2B block	G9a inh
Cc1ccc(CNC(=O)c2cnn3c(C)c(Cc4c(F)cccc4Cl)c(C)nc23)cc1	52%	-9%	x	x	4%	-6%[59 µM]
CCCCc1c(O)nc(SCC(=O)Nc2ccc(C)cc2)n(-c2ccc(OC)cc2)c1=O	60%	-11%	17%	x	-3%	0%
Cc1ccc(-c2cc(C(=O)O)c3cc(Br)ccc3n2)s1	15%	-18%	-8%	x	u	40µM*!
O=c1c2ccc(Cl)cc2[nH]c(=S)n1CCCN1CCOCC1	15%	u	-12%	7%	-30%	45µM*
Nc1ncnc2[nH]c(=O)[nH]c12	x	x	11%	x	x	x
CCC(C(=O)Nc1ccc(F)cc1F)n1nc(-c2ccccc2)c2c(c1=O)CCCC2 (stereo unspecified)	9%	-20%	x	x	-9%	-4%[59 µM]
CC1=C(O)C(=O)C(C2=C(O)C(=O)C(C)=C(O)C2=O)=C(O)C1=O	u	0.71µM*	x	x	x	x
CN1CCN(/N=C/c2ccc(-c3ccc([N+](=O)[O-])cc3Cl)o2)CC1	u	56µM*	-5%	u	28µM*	25µM*
CC1CN(c2nnc(NC(=O)c3ccccc3)s2)CC(C)O1 (stereo unspecified)	25%	-20%	-16%	-20%	-11%	56µM*
CC1CN(c2oc(Cc3cccc4ccccc34)nc2C#N)CC(C)O1 (stereo unspecified)	-47%	u	-15%	-29%	u	25µM*
CCOC(=O)c1c(C)[nH]c(C(=O)OCc2ccccc2)c1C	21%	-9%	22%	x	-31%	18%
CCC1Oc2ccc(C)cc2N(CC(=O)NC2CCCCC2)C1=O (stereo unspecified)	-1%	-28%	2%	x	8%	6%
COc1cc(S(=O)(=O)N(Cc2cccnc2)Cc2ccco2)ccc1-n1cnnn1	-1%	28µM*	1%	-8%	56µM*	5.6µM*
COc1ccc(CCNC(=O)CCc2c(C)nc3cc(-c4ccc(Cl)cc4)nn3c2C)c(OC)c1	34%	-23%	x	x	-19%	4%[59 µM]
Cn1c(=O)n(CCO)c(=O)c2c1nc(Br)n2Cc1ccccc1	26%	-13%	5%	-1%	-5%	-3%[59 µM]
COc1ccc(OC)c(NS(=O)(=O)c2ccc3c(c2)n(C)c(=O)n3C)c1	16%	-3%	2%	x	u	-7%[12.7 µM]
COc1ccc(O)c(/C=N/NC(=O)c2ccc(OCc3cccc(Br)c3)cc2)c1	19%	35µM*	-7%	-3%	u	35%[2.33 µM]
COc1ccccc1C(=O)COC(=O)CCNS(=O)(=O)c1ccc(C)c(C)c1	10%	-13%	x	2%	1%	7%[0.501 µM]
O=[N+]([O-])c1ccc(-c2n(-c3ccccn3)c3ccccc3[n+]2-c2ccccn2)cc1	3%	u	13%	x	u	50µM*
O=C(NNc1ccc(Cl)cc1)c1c(F)cccc1Cl	32%	-7%	17%	1%	-12%	45µM*
Cc1cc(NS(=O)(=O)c2ccc(Nc3nc(-c4ccc(C)c(C)c4)cs3)cc2)no1	-37%	56µM*	12%	-12%	u	u
CCN(CC)c1ccc(C(=O)OCC(=O)Nc2cc(C)on2)cc1	-1%	-20%	x	-6%	8%	16%[2.33 µM]
CC1CCN(C(=O)CSc2nc(-c3ccccc3)no2)CC1	92%	25%	x	x	19%	0%[59 µM]
CCN(Cc1ccccc1)C(=O)c1oc2ccc(S(=O)(=O)N3CCOCC3)cc2c1C	69%	-15%	14%	x	-20%	20%[59 µM]
COc1ccc(CNC(=O)CSc2nc(-c3ccc(OC)c(OC)c3)cc(C(F)(F)F)n2)cc1	39%	-7%	x	x	u	-33%[59 µM]
SMILES	HP1b chromo inh	JMJD2A Tudor	Sfp PPTase inh	L3MBTL1 inh	BAZ2B block	G9a inh
O=[N+]([O-])c1cccc2ccc(/C=C/c3ccc(Cl)cc3)nc12	-31%	u	-7%	-18%	57%	79µM*
Cc1oc2c(cc(NS(=O)(=O)c3ccc(C(C)C)cc3)c3ccccc32)c1C(=O)O	-14%	u	-8%	x	50µM*!	50µM*!
CC(C)COC(=O)c1cc(-c2ccc(/C=N/n3cnnc3)o2)ccc1Cl	7%	-33%	-7%	-6%	6%	10µM*
Cc1ccc(S(=O)(=O)CCC(=O)N(CCCN2CCOCC2)c2nc3ccccc3s2)cc1	40%	-6%	x	4%	-3%	45µM*
CC[C@H](C)[C@H](NC(=O)CNC(=O)[C@H](CCCNC(=N)N)NC(=O)[C@H](CO)NC(=O)[C@H](C)NC(=O)[C@H](Cc1ccc(O)cc1)NC(=O)[C@H](Cc1c[nH]c2ccccc12)NC(=O)[C@H](C)NC(=O)[C@@H]1CCCN1C(=O)[C@H](CC(N)=O)NC(=O)[C@@H](NC(=O)[C@H](CC(=O)O)NC(=O)[C@@H]1CCCN1C(=O)[C@@H](NC(=O)[C@H](CCCNC(=N)N)NC(=O)[C@@H](NC(=O)[C@H](CCC(=O)O)NC(=O)[C@H](CCSC)NC(=O)[C@H](CO)NC(=O)[C@H](Cc1cnc[nH]1)NC(=O)[C@H](CCCNC(=N)N)NC(=O)[C@H](Cc1cnc[nH]1)NC(=O)[C@@H](NC(=O)[C@H](CCCNC(=N)N)NC(=O)[C@@H](N)CO)[C@@H](C)O)[C@@H](C)CC)[C@@H](C)O)[C@@H](C)CC)C(=O)N[C@@H](CCCNC(=N)N)C(=O)N1CCC[C@H]1C(=O)N[C@H](C(=O)NCC(=O)N[C@@H](CCCNC(=N)N)C(=O)N[C@@H](Cc1ccccc1)C(N)=O)C(C)C	x	x	17%	x	x	x
CCCC(=O)N(c1ccc2oc(=O)sc2c1)S(=O)(=O)c1cccs1	38%	-13%	u	-14%	-6%	40µM*
COc1cc(/C=N/NC(=O)CSc2ccccn2)ccc1O	39%	6%	6%	-3%	-11%	7%
COc1ccc(-c2nc(SCC(=O)NCCc3ccc(OC)c(OC)c3)n[nH]2)cc1	19%[57 µM]	-14%	x	x	2%	13%[59 µM]
Cc1ccc(Sc2cc(NCCCO)c([N+](=O)[O-])c3nonc23)cc1	-5%	-12%[11.4 µM]	-24%	x	-25%	50µM*
CC1CCN(CC(=O)Nc2ccc(C(=O)N3CCCCC3)cc2)CC1	u	1µM*	-13%	-3%	50µM*	28µM*
S=c1nc(COc2ccccc2)[nH]c2ccccc12	-11%	-28%	32µM*	x	-3%	18µM*
COc1ccc(C(=O)NC(=S)N2CCOCC2)cc1Br	26%	-6%	-6%	x	-19%	20µM*
CCOC(=O)c1cc(S(=O)(=O)Nc2ccccc2)[nH]n1	17%[57 µM]	u	x	x	79µM*	10µM*
O=C(O)c1ccc(Cn2nnc3sc4c(c3c2=O)CCCC4)cc1	6%	-16%	-18%	u	79µM*	50µM*
O=C(Cc1ccccc1)Nc1sc2c(c1C(=O)Nc1ccccc1Cl)CCCC2	-2%	-13%	x	x	-4%	7.1µM*
Cc1nc2ccccc2c(=O)n1/N=C/c1cc(Br)ccc1O	54%	u	-3%	x	-6%	38%
COc1ccc(C(CCNCc2ccc(OC(C)C)cc2)C(C)C)cc1 (stereo unspecified)	22%	-11%	3%	-4%	-8%	5%
CC1CCc2cc(F)cc3c2N1C(=O)C(C(=O)Nc1cnccn1)C3=O (stereo unspecified)	-17%	-18%	x	x	x	x
O=C(NC1CC1)c1cccc(NC(=O)c2cn3ccccc3n2)c1	-5%	40µM*	x	-3%	4%	10%[2.33 µM]
Cc1c(C)c2c(OCC(=O)NCC(=O)NCC(=O)O)cc3c(c2oc1=O)CCC(C)(C)O3	17%	20µM*	15%	x	2%	18%
